According to the supplement of paper PMC11417369:
The full ranking holds about 25,000 sequences; the median of “ln(normalized median fluorescence intensity)” is about 7.1, and the highest 2% start at about 10. This excerpt belongs to a sample that is enriched for the highest values.

System: PfSIP2 AP2 domain 1 (GST-tagged)
Assay: gcPBM binding intensity (ln(normalized median fluorescence intensity)); higher = stronger DNA binding
Outline: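 An Agilent 4 × 180k array carrying primer-extended double-stranded 36-bp intergenic genomic probes and negative controls received GST-tagged P. falciparum DNA-binding domains expressed in E. coli, about 25 μg on average, for 1 h. The binding buffer contained 1× PBS, 1% milk, 0.2 mg/ml BSA, 0.5% salmon testes DNA and 0.03% Triton X-100. Binding intensity is the top Masliner-normalised natural-log median intensity across replicate spots of either probe orientation, read after Alexa488 anti-GST antibody staining and a 488 nm scan.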

Row | Sequence | gcPBM binding intensity (ln)
1 | TAATATGAAAAGTGTACACACGCACAGACAAAAAAA [CACACA_site5594] | 7.33
2 | TTTTCAAAAATATATACACACATGCATATTACGGTG [CACACA_site775] | 6.98
3 | CACGCGCACCAACACACACACACACCCATATATATA [CACACA_site2204] | 10.6
4 | AGACCTTTAATTTGTGTGCACATAATTAGTGTACAT [GTGCAC_site9434] | 8.49
5 | TGAATAAATATAAAAGGTACACATATAAATATATAT [XGTACX_site6349] | 7.11
6 | AATTAATTAAATTAATGTACACATATATTTGTATTC [XGTACX_site2341] | 7.14
7 | AAAAAGAATAAATAAATAAATAAATATATATATATA [GTGCAC_negctrl_site584] | 9.47
8 | ATATTATAATTGAAGGTGCAAAATGTAATATAGATA [GTGCAC_site9661] | 10.6
9 | TATACCAATGAATGAGTGCAAAGAAGATAAGGAAAA | 8.58
10 | ATAATATATAATATAGTGCATTATTTATTAATTAAT [GTGCAC_site9852] | 10.1
11 | AAAAATAAAACAATTACACACATAATTTTATTTTTA [CACACA_site928] | 6.86
12 | CCATATTTCATTAATGAACACACAAAGAGGTATATA [CACACA_site8431] | 7.11
13 | TTTGATTTTAATGTGTGTACACATTTATTTATATAA [XGTACX_site4806] | 7.74
14 | TTGTATCCTTAATGCATGCACCAAATAACAAAAGTA | 10.6
15 | TTTTTATTTATATGATACTTATATATATATATATAT [CACACA_negctrl_site462] | 9.5
16 | AAAATATAAAATAATGCACACATAAACAAAAAATCA [CACACA_site8382] | 7.33
17 | GAAATAATTTCATATACACACATATACATACATACA [CACACA_site1358] | 7.5
18 | TTTATTTGTGCATATACACACTTAAATATGTTTATT [CACACA_site7772] | 7.65
19 | ATATGGTGATATAGGTGTACATTTTGATGCTTATTT [XGTACX_site4283] | 6.95
20 | ATATATTTGATAAGAGTGCACAAATACATACATACA [GTGCAC_site9704] | 10.6
21 | TAATTAGCATAATACACATGCATACATTTATATATA [TGCATGCA_site542] | 7.01
22 | TTATTTTATTTTTTTGTGCACATATATATTTATAAA [GTGCAC_site9615] | 9.43
23 | AATACATATTCAAAGGTGCAAAATAAAAATATACAT [GTGCAC_site9743] | 11
24 | ACATTAACATTGTTGGTGCAAAATTAATATGTTTTT [GTGCAC_site9673] | 9.77

Row | Sequence | gcPBM binding intensity (ln)
25 | TATGAGAAAAAAAGTACATGCACAAAATGTATATGT [TGCATGCA_site789] | 7.3
26 | TCAGATCCATAGAAGGTGCAAATAACAAAAATACAA [GTGCAC_site9610] | 10.9
27 | AAAAGGAACGGACACACACACATATATATATATATA [CACACA_site5894] | 9.31
28 | ATATTAAACAAACACACACACATATATATATATATA [CACACA_site3383] | 9.67
29 | AATATTTATGGGTGCACACAAACATACATATATATA [CACACA_site3395] | 11.8
30 | ATTCACAAATATATGGTGCATAATATATATATATAT [GTGCAC_site9674] | 10.6
31 | GAAAGGAAAAGTTGAACACACAAAGTAAACTATAAG [CACACA_site3535] | 6.7
32 | TATTTTTAGAAAATAAAGAAGGAGAATTGAAAATAT [CACACA_negctrl_site361] | 7.06
33 | TTTTTTATTTTGTGCACACACATAAAAATATATATA [CACACA_site761] | 9.42
34 | GTATAGTACAAATAAGTGCATATAAAAGAAATACAG | 8.56
35 | TTATATTATTCGTGTGTGCACGATATTTCATAATTG [GTGCAC_site9767] | 8.96
36 | CATTTTTCTATATGTGCATGTAAGATAAGAATAATT [TGCATGCA_site107] | 8.22
37 | AAAATTAACGAGTGCACACATATTTAGATAAAATAC [CACACA_site2936] | 11.2
38 | CTACCTTTAATATATACACACACATAAAAAAAATAT [CACACA_site8548] | 7.44
39 | ATATTATATAATAATGCATGCACCTTATTTTCATTT [TGCATGCA_site405] | 11.3
40 | ATATTTTTATATGAGGTGCATATAATGACAATTAAG | 10.6
41 | AGATATTATAATTAATGTACAAAAAGAAAAAATAGA [XGTACX_site8964] | 7.04
42 | ATGTATATAATATTATGTACATATATGAAATATTTT [XGTACX_site8168] | 7.02
43 | CATATATAAATATAAATATATATATATATATATATG [XGTACX_negctrl_site493] | 7.56
44 | AAATATTATAAAAAGGTGCATTTTTATTATATGAGT | 11
45 | ATTAAAGAGAGACATCAACACACATACGTATGTATA [CACACA_site8393] | 6.94
46 | GTTATAATTGAACTAGTGCATAAATATATTTTAATT [GTGCAC_site9851] | 9.01
47 | AATAATAAAATAAAGGCATGCACAATATGCTATAAA [TGCATGCA_site645] | 7.49
48 | CCATATTTAATAAAATGTACTCATTCTTTTATTTTA [XGTACX_site7802] | 7.11

Row | Sequence | gcPBM binding intensity (ln)
49 | AAAATAAATAAATATACACACCATATATATATTTTT [CACACA_site5573] | 6.88
50 | AGATATTTATTGAGTGCATGTTATAAAGGGAAAAAA [TGCATGCA_site88] | 10.3
51 | GTTCAATTATTTTTATGTACATATATTTTTTTCTTT [XGTACX_site2505] | 7.46
52 | TTTCCTCATTTTATCATACACACTTGTTTATATGTG [CACACA_site8202] | 6.92
53 | AAAATATAAAGTATTTGTACATAATATATTTTTAAA [XGTACX_site3494] | 6.81
54 | CACATAAAATAAGGTGCATGCAAACGAGAAAATAAA [TGCATGCA_site75] | 11
55 | GGAATAGTCGGGTGCATACACACCTTAAATATAATA [CACACA_site1081] | 11.4
56 | TTTTTCTAATTATGCACACATATCAAAATATTCAAT [CACACA_site2749] | 9.18
57 | AATAATATATGGTGTACACAAAAGTATAAATAATTT [CACACA_site5338] | 7.15
58 | AAATATAATATATGCACACATACATACAGATATATA [CACACA_site4235] | 7.09
59 | AAATTTATTTCTGTGTGTCCACAAAAAAAAATCTTT [XGTACX_site691] | 6.91
60 | TCATATTTCCATAGGAGTACATAAAAAAAATAATAT [XGTACX_site7601] | 7.06
61 | AGAAATGAAATATACACACATACATATATACATATA [CACACA_site4033] | 7.21
62 | ATAGGACCTATGTGCCCATGGGTACATTAAAAAAAA [CACACA_negctrl_site1465] | 6.83
63 | AACAAGTTGCATGGTGCACACATGTATATATATCTA [CACACA_site2548] | 11.6
64 | TATATAGAGAGATATGCACACTGTATGAATGCCCCC [CACACA_site5476] | 9.53
65 | TGAACATATTAAAATTGTACATATGCACAATATGTA [XGTACX_site6801] | 7.44
66 | ATGTCATAAATGTACGCACACATACATAAACATATA [CACACA_site4530] | 7.33
67 | TAATATAATGATGCAGTGCATATGTTAAAATGAAAA | 8.72
68 | TATATATTCATAAAGTGTACATGTTTATATATATAT [XGTACX_site7585] | 8.48
69 | TTATGGTGCAACATTATGCACACCGTTAAATAACTA [CACACA_site3846] | 11.9
70 | TGTATGTTTGGGTGCACACATAAATATTATATATAG [CACACA_site3397] | 12.2
71 | ACATATATGTATAATACACACACTAATATATAATTG [CACACA_site1966] | 7.15
72 | TAGCTGTTCAAAAAATGTACATATATAATATATATA [XGTACX_site5842] | 7.49

Row | Sequence | gcPBM binding intensity (ln)
73 | AAGTATAGTCTTACATATATATATATATATATATAT [GTGCAC_negctrl_site280] | 9.42
74 | TAATATAAATGAAAGGTGCTTTTGCTTTCTTTTTTT | 7.08
75 | GGACAAGAATAGTGCACATGCAATGTTATTTTTTAT [TGCATGCA_site450] | 10.9
76 | AAAAAAAAAAAAAAAGTGCACTGAAAATATATTGAA [GTGCAC_site9395] | 10.9
77 | TTTTATTTATTATTATGTACACACTATATTAAAACA [XGTACX_site1265] | 7.13
78 | ACGACATATGGATGATGTACTATCTTTATTATACAT [XGTACX_site6857] | 6.89
79 | ATATTTTTATTTAAATCACATCATTTTGTTTATTTG [CACACA_negctrl_site1056] | 6.95
80 | CTTAATTTAATGAAATGTACATATAAAAATATTATA [XGTACX_site3303] | 7.11
81 | TGTTTTGTTGTGTATTGTACTAATATAAATATATAA [XGTACX_site1852] | 7.41
82 | AATTAAAAAATTATCACACATATATATATATATATA [CACACA_site5789] | 9.53
83 | TAATAAGTACCTTTTGCATGTGGCACGCTTTTTTTT [TGCATGCA_site573] | 6.75
84 | AACATTATTTTGTGTACACATTCGGTTATATTATAT [CACACA_site5628] | 7.31
85 | ATTTTTATGTTGAAAAGTACTTGAATCCCATGTAAC [XGTACX_site4453] | 7.09
86 | CGCGCCCAGAAACACACACACACACCGATATATATA [CACACA_site5250] | 7.62
87 | TTTATATCATTTCTTAAAAAAAAGGAGGTAATAGAC [TGCATGCA_negctrl_site555] | 8.44
88 | AGGTGTATCATAAAATGTACATACATACATACATAA [XGTACX_site4479] | 7.02
89 | AGGTAGAAAAAAGACACACACATTAGATATTTATAT [CACACA_site6313] | 6.87
90 | AAATAAAAGATATTTTTACACACTTTTGATGAGATC [CACACA_site9000] | 6.75
91 | TAATAATTAATTAATATAATATTTTTTCATAATTAT [XGTACX_negctrl_site602] | 6.82
92 | TATGATACATAAATATGTACGTATAATATATATTTA [XGTACX_site7002] | 6.96
93 | ATATATATATATTTATGTACATATATTTTTTTTTTT [XGTACX_site8558] | 8.71
